High-throughput results (PubChem BioAssay)
Only some compounds are listed: those with a hit (about 11% of all), similar ones and a draw of the others.
Pf growth 96h: P. falciparum growth inhibition at 96 hours. Potency, µM (top dose mostly 28.7 µM), for inactives: top-dose activity change, negative = inhibition, most hits filed as inhibitors. AID 504834. hit rate 6.9% among 320,000. P. falciparum luciferase reporter growth, 96 h; note: % is set by controls: 0 for no effect and ±100 for the full control effect
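Compounds incubated with erythrocytes infected by luciferase-expressing P. falciparum (2% hematocrit, 0.05% parasitemia final) for 96 hours, 37 C in 5% CO2. Growth inhibition scored as decreased luciferase luminescence.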
VACV mCherry inh: inhibitors of vaccinia virus infection (mCherry reporter signal); Vaccinia virus mCherry reporter infection, fluorescence; Potency, µM (series often up to 36.5 µM), without a hit: at the highest dose activity change, negative = inhibition, actives largely listed as inhibitors; hit rate 0.63% among 310,000; AID 720579; calls by dose curve; tested in A549 cells; note: % is set by controls: 0 for no effect and ±100 for the full control effect; nearly all actives have a fitted effect of over 35% in size
HCV inhibitor: inhibitors of hepatitis C virus infection. Huh7.5.1 HCVcc-Cre infection, luciferase reporter, 44 h. hit rate 3.4% among 340,000. AID 651820. Potency, µM (series often up to 41.8 µM), without a hit: at the top dose activity change, negative = inhibition, usual class: inhibitors; note: % is set by controls: 0 for no effect and ±100 for the full control effect
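A cell-based infection assay in which seeded cells (1,000 per well) receive test compound after 4 h, are inoculated with HCVcc-Cre at approximately 0.5 moi, and are incubated 44 h before luminescence detection.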
Vaccinia Venus: vaccinia inhibition (Venus reporter); Vaccinia virus Venus reporter expression, fluorescence; Potency, µM (highest dose often 36.5 µM), without a hit: at the highest dose activity change, negative = inhibition, actives largely listed as inhibitors; hit rate 0.46% among 330,000; AID 720580; calls by dose curve; tested in A549 cells; note: % is set by controls: 0 for no effect and ±100 for the full control effect; nearly all actives have a fitted effect of over 30% in size
NS1 inh: blocks influenza NS1 protein function | Potency, µM (titrated, usually from 46.1 µM), for inactives: top-dose activity, positive = more growth | hit rate 0.4% among 270,000; calls by dose curve; note: actives are rising curves; nearly all actives have a fitted effect of over 50% in size
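Recovery from NS1-induced slow growth read by OD600 in budding yeast switched to galactose assay medium (pH 6.0, -URA) at 1:100 dilution. Compound 23 nl per well; the matching strain lacking NS1 serves as control.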
Pf growth 48h: inhibits P. falciparum growth in the first generation, 48 h | AID 504832 | Potency, µM (highest dose often 28.7 µM), without a hit: at the top dose activity change, negative = inhibition, hits mostly inhibitors | P. falciparum luciferase growth in erythrocytes, 48 h | hit rate 5.9% among 310,000; note: % is set by controls: 0 for no effect and ±100 for the full control effect
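Compounds are pin-transferred into medium, infected erythrocytes (2% hematocrit, 0.1% parasitemia final) are added, and plates sit one parasite generation at 37 C in 5% CO2. Detection reagent is then added and luminescence measured.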
* hit, by the source's call; i = inactive; ? = inconclusive; · = no result shown; [ ] = remark or other dose. Unless noted, calls come from the whole dose curve; as a rule, active = well fitted inhibition curve with a large enough effect; inconclusive = small, poorly fitted or top-dose-only effect, or another doubt; inactive = no such curve, though single readings can be large or run the other way. Potency is the fitted concentration of half-maximal effect.

SMILES | Pf growth 96h | VACV mCherry inh | HCV inhibitor | Vaccinia Venus | NS1 inh | Pf growth 48h
Cc1ccc(NC(=O)c2cc(C)nc3ccccc23)cc1 | ? | · | -29.9% | · | -12.1% | 0.1%
O=C(c1ccc2ccccc2n1)N1CCN(c2ccccc2O)CC1 | 13.1µM* | · | 29.1% | -10.5% | -9.5% | ?
CCC12CN3CCN(CC(C3)/C1=N\O)C2 | · | i | 12.4% | -12.8% | 2.4% | 10.3%
CCc1cccc(CC)c1-n1c(SCc2cc(=O)n3ccsc3n2)nnc1-c1cccnc1 | 10.4µM* | · | 6.8% | · | -4.3% | 14.7µM*
O=C(CC1C(=O)NCCN1Cc1ccc(F)cc1)NCCOc1cccnc1 (stereo not given) | ? | i | 1.8% | 12.5% | 1.5% | -23.3%
Cc1c(C(=O)O)[nH]c2c1C(=O)CC(c1ccc(Cl)cc1)C2 (stereo not given) | ? | 0.8% | 11.0% | 0.0% | 10.3% | 6.5%
O=C(C1CCCN(Cc2ccccc2[N+](=O)[O-])C1)N1CCCCC1 (stereo not given) | 11.9% | · | 20.3% | · | 2.2% | 0.6%
CCCN1CCN(CCCNC(=O)c2ccc(NC(=O)C3=C(C)OCCS3)cc2)CC1 | -23.3% | -8.0%[7.34 µM] | -0.8% | -18.0%[7.34 µM] | 10.3% | 6.0%
COc1ccc(S(=O)(=O)c2ccc(OC)c(OC)c2)cc1OC | -11.2% | · | -5.9% | -18.8% | -9.3% | -5.7%
COc1ccccc1CNC(=O)CN1C(=O)NC2(CCCc3sccc32)C1=O (stereo not given) | -24.4% | · | -12.6% | · | · | -13.1%
Cc1csc(NC(=O)c2oc3ccccc3c2C)n1 | 13.9% | -24.6% | ? | -14.5% | · | 55.7%
Cc1cc(C)c(C#N)c(SCS(=O)Cc2ccc(Cl)cc2)n1 (stereo not given) | · | -18.5% | 11.2µM* | 0.0% | -33.5% | ?
C[C@@]12CCC=C[C@H]1[C@H](c1ccc3ccccc3c1/C=C/c1ccccc1)N(Cc1ccccc1)C2=O | ? | -28.9% | 34.4%[8.37 µM] | ? | 2.8% | ?
CC12CCC(=O)N1C(C(=O)Nc1nc(-c3ccccc3Cl)cs1)CS2 (stereo not given) | ? | ? | 10µM* | ? | · | ?
O=C(Nc1ccc(O)cc1)c1ccccc1OCc1ccccc1 | ? | · | 14.1µM* | · | -11.6% | ?
CCCn1nc(C(=O)N2CCc3ccccc32)c2ccccc2c1=O | ? | · | -9.5% | · | · | ?
Cc1cccc(-n2cc(CN3CCN(c4ccccn4)CC3)c(-c3cccc(F)c3)n2)c1 | ? | · | 4.5% | · | 0.7% | ?
CS(=O)(=O)c1ccc(C(=O)NCCN2C(=O)S/C(=C\c3cccnc3)C2=O)cc1[N+](=O)[O-] | ? | · | ? | · | 5.7% | 5.22µM*
O=[N+]([O-])c1cccc(-c2cc3cccc[n+]3cc2-c2cccc([N+](=O)[O-])c2)c1 | 0.165µM* | -1.2% | 32.5% | 6.0% | 12.4% | 0.522µM*
C=CCn1c(O)c(N=NC(=S)Nc2cccc(OC)c2)c2ccccc21 | ? | -20.5% | ? | -13.5% | 5.4% | 3.7µM*
Cc1cc(C)n(-c2ccc(F)cc2CN2CCN(C3CCCC3)C(CCO)C2)n1 (stereo not given) | 1.65µM* | -11.2% | 18.1% | -1.8% | 2.3% | 18.5%
COc1ccc(OC)c(-c2csc(NC(=O)C3CSC4(C)CCC(=O)N34)n2)c1 (stereo not given) | ? | -24.9% | 3.16µM* | ? | · | ?
CSc1nc2nc3c(c(=O)n2[nH]1)CN(Cc1ccccc1)CC3 | 42.6% | i | -5.4% | -19.5% | -15.4% | ?
Cc1cc(C(=O)N/N=C/c2ccc([N+](=O)[O-])o2)c(C)o1 | 3.29µM* | · | ? | · | -1.9% | 3.7µM*
Cc1ccc(S(=O)(=O)n2nccc2-c2c(-c3ccccc3)noc2C)cc1 | ? | -13.9% | -55.5% | -29.4% | -5.9% | 5.86µM*
SMILES | Pf growth 96h | VACV mCherry inh | HCV inhibitor | Vaccinia Venus | NS1 inh | Pf growth 48h
O=C(Nc1ccccc1F)C1CCN(S(=O)(=O)c2ccc3c(c2)CCCN3C(=O)C2CCC2)CC1 | · | -7.9% | · | -13.2% | · | ·
COC(=O)c1ccc(Sc2ccc(Cl)cc2)c(N)c1 | ? | · | 9.1% | · | -81.3% | 13.8%
COCCn1c(SCC(=O)Nc2ccc(Cl)c(S(=O)(=O)N(C)C)c2)nc2ccccc21 | · | -12.2% | ? | ? | -3.1% | 11.7µM*
CCCCCCCCCCN(CCCCCCCCCC)c1ccccc1 | · | -16.0% | · | -6.6% | · | ·
CCOC(=O)C1CCCN(Cc2cn(C)nc2-c2ccc3c(c2)OCCO3)C1 (stereo not given) | ? | i | 20.9% | -21.1% | 1.6% | -4.7%
COc1cc(OC)c(OC)cc1/C=N/NC(=O)c1ccc2nc[nH]c2c1 | 46.3% | -10.6% | -14.0% | 2.3% | 2.7% | 20.5%
O=C(O)c1ccc2cc(-c3ccccc3)[nH]c2c1 | · | · | -4.5% | · | · | ·
CCCCCOc1ccc(C(=O)NCC2(c3ccccc3)CCOCC2)cc1 | ? | -23.9% | · | -21.9% | -41.4% | 13.1µM*
COCCCNC(=O)c1cc2c(-c3ccc(Cl)cc3)nn(C)c2s1 | 43.0% | 3.2% | ? | -3.1% | -7.8% | ·
N#Cc1c(N)sc(=S)c2c1CCN(Cc1ccccc1)C2 | 129.6% | · | -26.0% | · | -13.0% | 10.4µM*
COc1cc(OC)c2cc(C(=O)N/N=C/c3cccc(OC)c3O)[nH]c2c1 | ? | 11.2µM* | 8.91µM* | -25.7% | 1.4% | ?
COc1cccc(/C=C/C(=O)OCC(=O)Nc2ccc(Cl)c(S(=O)(=O)N(C)C)c2)c1 | -12.0% | -2.2% | -4.7% | -6.5% | · | 11.0%
O=C1/C(=C/c2cccs2)SC(=S)N1NS(=O)(=O)c1ccccc1 | 60.7% | · | 11.3% | · | -51.8% | 57.1%
Cc1cc(C)c(C)c(S(=O)(=O)NCc2ccncc2)c1C | ? | -7.8% | 7.08µM* | -7.5% | 2.9% | 8.6%
CCn1cc(C(=O)N[C@@H](CCSC)C(=O)NCCCO)c(=O)c2cc3c(cc21)OCO3 | ? | i | -10.4% | -8.4% | 3.9% | ?
CN=c1scc(-c2ccco2)n1/N=C/c1ccc(O)c(O)c1 | -92.1% | -25.2% | 2.51µM* | -25.6% | · | -35.1%
O=C(Nc1ccc(N2CCN(C(=O)c3ccccc3)CC2)cc1)c1ccc2c(c1)OCO2 | -5.0% | · | 22.4µM* | · | 10.6% | ?
NC(CC(=O)OC1CCCCC1)C(=O)OC1CCCCC1 (stereo not given) | -10.3% | · | 2.7% | -13.8% | 0.3% | -7.7%
CCn1c(SCC(=O)c2ccc([N+](=O)[O-])cc2)nnc1-c1ccc(Cl)cc1 | · | -14.4% | · | 4.6% | · | ·
O=CCCCC=O | 12µM* | · | · | · | · | 15.1µM*
Cc1ccc(C(=O)N2CCN(c3ncc(C(F)(F)F)cc3Cl)CC2)s1 | -28.8% | -23.5% | -26.1% | -10.2% | -2.7% | -2.5%
CN(C)C(=O)c1nc2ccccc2s1 | 18.8% | -3.0% | 8.2% | 11.9% | -3.1% | 33.1%
O=C1C(Nc2ccccc2)=C/C(=N/S(=O)(=O)c2cccs2)c2ccccc21 | 0.522µM* | 8.91µM* | 3.98µM* | 10µM* | -40.7% | 0.522µM*
